In ChEMBL document CHEMBL1157539, “Thousands of chemical starting points for antimalarial lead identification” (Nature, 2010):

Tests used:
Assay type in all cases: functional
[1] = test system: Plasmodium falciparum; experiment: GSK_TCMDC: Inhibition of Plasmodium falciparum 3D7 in whole red blood cells, using parasite LDH activity as an index of growth. Test compounds present at 2uM
[2] = test system: Plasmodium falciparum; experiment: GSK_TCMDC: Inhibition of Plasmodium falciparum Dd2 in whole red blood cells, using parasite LDH activity as an index of growth. Test compounds present at 2uM
[3] = test system: HepG2; experiment: GSK_TCMDC: Percent inhibition of human HepG2 cell line. Test compounds present at 10uM.

O=C(/C=C/c1ccc(Cl)c(Cl)c1)NCCCCCN1CCC(NC(=O)Nc2cc(Cl)nc(Cl)c2)CC1
Inhibition [1]: 100%
Inhibition [2]: 2%
Inhibition [3]: 4%

O=C(Nc1ccc(OC2CCN(Cc3ccccc3)CC2)c(Cl)c1)c1ccsc1.O=C(O)C(F)(F)F
Inhibition [1]: 87%
Inhibition [2]: 92%
Inhibition [3]: 3%

Cc1cccc2nc(-c3ccc(-c4ccc(NC(=O)CN5CCN(C)CC5)cc4)cc3)[nH]c12
Inhibition [1]: 100%
Inhibition [2]: 83%
Inhibition [3]: 29%

O=C(CCNc1ccnc(NCC2CCCCC2)n1)Nc1ccccc1.O=C(O)C(F)(F)F
Inhibition [1]: 95%
Inhibition [2]: 48%
Inhibition [3]: 55%

CN(C(=O)c1nn(-c2ccccn2)c2nccc(-c3cccs3)c12)C1CCCCC1
Inhibition [1]: 87%
Inhibition [2]: 1%
Inhibition [3]: 4%

COc1cc2nc(N3CCC(CNC(=O)c4cccc5cccnc45)CC3)nc(N)c2cc1OC
Inhibition [1]: 99%
Inhibition [2]: 33%
Inhibition [3]: 34%

Cc1cc2c(cc1C(F)(F)F)N(C(=O)Nc1cc(OCCN(C(C)C)C(C)C)cc(C(F)(F)F)c1)CC2.Cl
Inhibition [1]: 100%
Inhibition [2]: 86%
Inhibition [3]: 42%

O=C(NCCCCN1CCC(c2ccc3c(c2OCCN2CCCC2)CCCC3)CC1)c1ccc(-c2ccc(C(F)(F)F)cc2)cc1
Inhibition [1]: 100%
Inhibition [2]: 81%
Inhibition [3]: 25%

CC=Cc1cc(Cc2c[nH]c(=N)[nH]c2=N)cc(CCC)c1OC
Inhibition [1]: 97%
Inhibition [2]: 1%
Inhibition [3]: 16%

CCc1cn(CCc2ccccc2)c2ccc(C(=O)N[C@@H](Cc3ccccc3)[C@H](O)CNC(C)(C)CCCC(C)C)cc12.O=CO
Inhibition [1]: 98%
Inhibition [2]: 99%
Inhibition [3]: 66%

O=C(Nc1cccc(CN2CCCN(Cc3ccc(O)cc3)CC2)c1)c1ccc(Br)cc1.O=C(O)C(F)(F)F
Inhibition [1]: 94%
Inhibition [2]: 54%
Inhibition [3]: 19%

CCCNC(=O)C1Cc2c([nH]c3cc(Br)ccc23)C2(CCN(CCc3ccccc3)CC2)N1 (stereo not drawn)
Inhibition [1]: 92%
Inhibition [2]: 26%
Inhibition [3]: 15%

Cc1cc(N[C@@H](Cc2ccccc2)C(=O)Nc2ccccc2)nc(NCCc2ccc(F)cc2)n1.O=C(O)C(F)(F)F
Inhibition [1]: 96%
Inhibition [2]: 81%
Inhibition [3]: 26%

O=C(NCc1ccc(Cl)cc1)c1ccc(CN2CCCN(Cc3cccc(O)c3)CC2)cc1.O=C(O)C(F)(F)F
Inhibition [1]: 82%
Inhibition [2]: 12%
Inhibition [3]: 25%

CCCC(CNCc1ccc(Cl)c(C(F)(F)F)c1)CNc1nc2cnccc2[nH]1.Cl (stereo not drawn)
Inhibition [1]: 99%
Inhibition [2]: 8%
Inhibition [3]: 26%

N#Cc1cccc(C(=O)Nc2ccc(-c3ccc(CN4CCCC4)cc3)cc2)c1.O=C(O)C(F)(F)F
Inhibition [1]: 92%
Inhibition [2]: 32%
Inhibition [3]: 38%

COc1ccc2nccc([C@@H](O)CN3CCC(NC(=O)/C=C/c4cccc(C)c4)CC3)c2c1
Inhibition [1]: 84%
Inhibition [2]: 28%
Inhibition [3]: 16%

CC(=O)c1cccc(NC(=O)C2c3ccccc3C(=O)N(CC(C)C)C2c2cccs2)c1 (stereo not drawn)
Inhibition [1]: 100%
Inhibition [2]: 100%
Inhibition [3]: 11%

CCCC(CNC(=O)c1cc2c(Cl)cc(Cl)cc2[nH]1)CNc1cc(=O)c2ccccc2[nH]1.O=C(O)C(F)(F)F (stereo not drawn)
Inhibition [1]: 100%
Inhibition [2]: 94%
Inhibition [3]: 9%

CC(C)(C)c1ccc(NC(=O)c2cccc(CN3CCCN(Cc4cccc(Cl)c4)CC3)c2)cc1.O=C(O)C(F)(F)F
Inhibition [1]: 85%
Inhibition [2]: 30%
Inhibition [3]: 61%

Fc1ccc2[nH]c(-c3ccc(-c4ccc(CN5CCN(c6ccncc6)CC5)cc4)cc3)nc2c1.O=C(O)C(F)(F)F
Inhibition [1]: 100%
Inhibition [2]: 100%
Inhibition [3]: 37%

CC1CC(NCCCNc2cc(=O)c3ccccc3[nH]2)c2c(Cl)c(Cl)cc(Cl)c21 (stereo not drawn)
Inhibition [1]: 87%
Inhibition [2]: 52%
Inhibition [3]: 6%

CN(C)CCOc1cc(NC(=O)Nc2ccc(-c3ccncc3)c(Cl)c2)ccc1I
Inhibition [1]: 100%
Inhibition [2]: 100%
Inhibition [3]: 43%

Cc1cccc2nc(-c3cccc(-c4ccc(NC(=O)CN5CCOCC5)cc4)c3)[nH]c12
Inhibition [1]: 94%
Inhibition [2]: 12%
Inhibition [3]: 59%

Cc1ccc(NC(=O)c2ccc(CN3CCCN(CCC(C)C)CC3)cc2)cc1C.O=C(O)C(F)(F)F
Inhibition [1]: 92%
Inhibition [2]: 17%
Inhibition [3]: 25%

COc1cc(CN=C(S)NN=C(C)c2ccccn2)cc(OC)c1OC
Inhibition [1]: 99%
Inhibition [2]: 92%
Inhibition [3]: 45%

C#CCCC(=O)Nc1cccc(-c2cccc(-c3nc4cccc(C)c4[nH]3)c2)c1
Inhibition [1]: 97%
Inhibition [2]: 29%
Inhibition [3]: 30%

COc1cc2nccc(Nc3ccc(OCc4ccccc4)cc3)c2cc1OC
Inhibition [1]: 100%
Inhibition [2]: 99%
Inhibition [3]: 35%

CCCCCCNCCOc1ccc(-c2nc(-c3ccccc3)c(-c3ccccc3)[nH]2)cc1
Inhibition [1]: 98%
Inhibition [2]: 39%
Inhibition [3]: 14%

COc1ccc2ccc(F)c(CCN3CCC(NCc4cc5c(cn4)OCCO5)CC3)c2n1.Cl
Inhibition [1]: 96%
Inhibition [2]: 36%
Inhibition [3]: 15%

COc1ccc(NC(=O)c2ccc(Br)c(C)c2)cc1N1CCN(CCCCc2ccccc2)CC1.O=C(O)C(=O)O
Inhibition [1]: 88%
Inhibition [2]: 17%
Inhibition [3]: 29%

O=C(O)C(F)(F)F.c1ccc(-n2ncc(CNCc3ccc(-c4cccc(-c5nc6ccccc6[nH]5)c4)cc3)n2)cc1
Inhibition [1]: 94%
Inhibition [2]: 9%
Inhibition [3]: 21%

CN(C)c1ccc(-c2csc(C(=O)NC3CCCCN(Cc4ccc(C(C)(C)C)cc4)C3)c2)cc1.O=C(O)C(F)(F)F (stereo not drawn)
Inhibition [1]: 84%
Inhibition [2]: 55%
Inhibition [3]: 17%

O=C(NCCCN1CCC(N2CCCCC2)CC1)C1=Cc2cc(Br)ccc2OC1
Inhibition [1]: 100%
Inhibition [2]: 19%
Inhibition [3]: 26%

CO/C(=C\C=C\c1cc2cc(Cl)c(Cl)cc2[nH]1)C(=O)NCCCN1CCN(c2cccc(CCO)c2)CC1
Inhibition [1]: 100%
Inhibition [2]: 32%
Inhibition [3]: 61%

Cc1cc(Nc2ccncc2)n2nc(C)c(-c3ccccc3Cl)c2n1
Inhibition [1]: 99%
Inhibition [2]: 93%
Inhibition [3]: 2%

CCC(O)(C#Cc1c(C)nc(N)nc1N)CC
Inhibition [1]: 97%
Inhibition [2]: 0%
Inhibition [3]: 63%

Cc1nc(N)nc(N)c1OCc1ccc(Cl)c(Cl)c1.Cl
Inhibition [1]: 97%
Inhibition [2]: 5%
Inhibition [3]: 14%

CN(CCN)Cc1ccc(-c2ccc(-c3nc4cc(F)ccc4[nH]3)s2)cc1.O=C(O)C(F)(F)F
Inhibition [1]: 96%
Inhibition [2]: 81%
Inhibition [3]: 31%

CCCCCCNC(=O)C1Cc2c([nH]c3cc(Cl)ccc23)C2(CCN(CCC)CC2)N1 (stereo not drawn)
Inhibition [1]: 92%
Inhibition [2]: 18%
Inhibition [3]: 8%

Cl.NCc1ccc(Nc2nccc(Nc3ccc(-c4ccccc4)cc3)n2)cc1
Inhibition [1]: 100%
Inhibition [2]: 98%
Inhibition [3]: 47%

Cc1ccc(Cn2ncc(N3CCCNCC3)c(Cl)c2=O)cc1NC(=O)Nc1ccc(-c2ccccc2)cc1
Inhibition [1]: 100%
Inhibition [2]: 38%
Inhibition [3]: 55%

O=C(Nc1cccc(C2=NCCN2)c1)Nc1cccc(C2=NCCN2)c1 [IMIDOCARB]
Inhibition [1]: 98%
Inhibition [2]: 99%
Inhibition [3]: 16%

CCCCCCCCNCC(O)c1cc(-c2ccc(Cl)cc2)nc2cc(C)ccc12 (stereo not drawn)
Inhibition [1]: 99%
Inhibition [2]: 99%
Inhibition [3]: 0%

CC(=O)Nc1ccc(C(=O)Nc2cccc(-c3cccc(-c4nc5cc(C(F)(F)F)ccc5[nH]4)c3)c2)cn1
Inhibition [1]: 100%
Inhibition [2]: 97%
Inhibition [3]: 8%

COc1ccc2nccc([C@@H](O)CN3CCC(NCc4cc5cccc(OC)c5o4)CC3)c2c1.O=C(O)C(=O)O
Inhibition [1]: 99%
Inhibition [2]: 81%
Inhibition [3]: 10%

COc1ccc(CCN2CC[C@H](Nc3nc(-c4ccc(F)c(F)c4)nc4ccccc34)C2)cc1S(N)(=O)=O.Cl
Inhibition [1]: 99%
Inhibition [2]: 64%
Inhibition [3]: 18%

COc1ccc(CN(C)CCCc2ccc(NC(=O)c3cccc4c(O)c5ccccc5nc34)cc2)cc1OC
Inhibition [1]: 99%
Inhibition [2]: 54%
Inhibition [3]: 77%

N#Cc1ccc(NC(=O)c2ccc(C(=O)NCCCCN3CCC(c4ccc5c(c4OCCOC4CCCCO4)CCCC5)CC3)cc2)cc1 (stereo not drawn)
Inhibition [1]: 99%
Inhibition [2]: 97%
Inhibition [3]: 72%

O=C(NC1CCCCC1)N(Cc1cccc(-c2ccc(CNCc3ccc4c(c3)OCO4)cc2)c1)C1CCN(Cc2ccccc2)CC1.O=C(O)C(F)(F)F
Inhibition [1]: 92%
Inhibition [2]: 59%
Inhibition [3]: 13%

CCCSc1nc2c(c(=O)n1Cc1ccco1)C1(CCCCC1)Cc1ccccc1-2
Inhibition [1]: 100%
Inhibition [2]: 95%
Inhibition [3]: 0%

Cc1ccc(-c2ccc3c(c2)C=C(C(=O)NC2CCN(CCNC(=O)c4cccc(C(F)(F)F)c4)CC2)CCC3)cc1.O=C(O)C(F)(F)F
Inhibition [1]: 100%
Inhibition [2]: 56%
Inhibition [3]: 25%

Cc1ccc(F)c(OCC2CCN(c3ccc(C(=O)NC4CC4)cn3)CC2)c1
Inhibition [1]: 94%
Inhibition [2]: 95%
Inhibition [3]: 4%

CCN1CCCC1CNC(=O)c1cc2c(-c3ccc(Cl)cc3)nn(C)c2s1 (stereo not drawn)
Inhibition [1]: 96%
Inhibition [2]: 20%
Inhibition [3]: 27%

CCOc1cc(C(=O)NC2CC(C)(C)NC(C)(C)C2)ccc1-c1nc2cc(Cl)ccc2[nH]1
Inhibition [1]: 100%
Inhibition [2]: 64%
Inhibition [3]: 46%

CCOc1ccc2c(=NN=Cc3cc(OC)c(OC)cc3OC)cc(C)[nH]c2c1
Inhibition [1]: 100%
Inhibition [2]: 97%
Inhibition [3]: 24%
